The record followed here is PubChem BioAssay (NCI).

About 83,000 compounds went through this panel and 20% of them were active in at least one assay; those are over-represented in the sample as a whole.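 Plates (96-well) were seeded with cells, treated with compound at one concentration, and incubated for 48 hours before percent growth was determined.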 A number with no mark means an inactive call. The source made the active and inactive calls. How the source made its calls: active means growth percent below 10; inactive means the rest.

Some test systems named below: SR leukemia; RPMI-8226 leukemia; OVCAR-8 ovarian; OVCAR-5 ovarian; SK-OV-3 ovarian; IGROV1 ovarian; OVCAR-3 ovarian; HS 578T breast; NCI/ADR-RES ovarian; T-47D breast; BT-549 breast; MDA-MB-435 melanoma; SW-620 colon; MCF7 breast; HCT-116 colon; HCC-2998 colon; KM12 colon; OVCAR-4 ovarian.
Holding throughout (experiment): NCI-60 one-dose screen, 48 h (100 = growth as untreated, 0 = no growth, -100 = all killed)
Holding throughout (conditions): 10 µM unless noted

As to `C/C(CC1(O)C(=O)Nc2ccccc21)=N\O` (centres undefined), the growth in the experiment on SR leukemia was 100%; with RPMI-8226 leukemia, 100%; with OVCAR-8 ovarian, 101%; in the experiment with OVCAR-5 ovarian, 99.2%; in the experiment with SK-OV-3 ovarian, 108%; in the experiment on IGROV1 ovarian, 97.9%. Also, the growth in the experiment on OVCAR-3 ovarian was 106%; in the experiment with HS 578T breast, 97.4%; with NCI/ADR-RES ovarian, 95.9%; with T-47D breast, 83.7%; in the experiment with BT-549 breast it was 101%; in the experiment on MDA-MB-435 melanoma, 104%. The growth is 94.5% in the experiment on SW-620 colon; 95.2% in the experiment on MCF7 breast; 98.1% with HCT-116 colon; 111% in the experiment on HCC-2998 colon; 101% in the experiment on KM12 colon.
As to `Cc1[nH]c(C(=O)Nc2ccccc2OCc2cccc(C(=O)NC3CCNC3)c2)c(Cl)c1Cl` (centres undefined), the growth with SR leukemia was -0.792% (active); in the experiment on RPMI-8226 leukemia, -10% (active); in the experiment on OVCAR-8 ovarian it was -37% (active); with OVCAR-5 ovarian, 45.3%; with SK-OV-3 ovarian it was 107%; in the experiment on IGROV1 ovarian, 31.2%. Also, the growth was -26.7% (active) with OVCAR-3 ovarian; 87.6% in the experiment on HS 578T breast; 67.1% with NCI/ADR-RES ovarian; 53.9% in the experiment with T-47D breast; 83.8% in the experiment with BT-549 breast; -53% (active) with MDA-MB-435 melanoma. Also, the growth is -66.3% (active) in the experiment on SW-620 colon; -73.9% (active) in the experiment with MCF7 breast; -61.2% (active) in the experiment on HCT-116 colon; 5.81% (active) in the experiment with HCC-2998 colon; -1.67% (active) in the experiment with KM12 colon.
Take `Cc1ccc(-c2csc(N/N=C/c3cccs3)n2)cc1`: the growth was 56.1% in the experiment with SR leukemia; 86.5% in the experiment on RPMI-8226 leukemia; 93.6% in the experiment with OVCAR-8 ovarian; 122% with OVCAR-5 ovarian; 101% in the experiment on SK-OV-3 ovarian; 86.3% in the experiment with IGROV1 ovarian. Also, the growth was 104% in the experiment with OVCAR-3 ovarian; 105% in the experiment with HS 578T breast; 92.7% with NCI/ADR-RES ovarian; 72.6% in the experiment with T-47D breast; 112% in the experiment on BT-549 breast; 98% with MDA-MB-435 melanoma. Moreover, the growth with SW-620 colon is 108%; in the experiment on MCF7 breast, 70.8%; in the experiment with HCT-116 colon, 70%; in the experiment on HCC-2998 colon, 115%; with KM12 colon, 90.8%.
With `CC(=O)Nc1nc(C)c(-c2csc(Nc3ccccc3)n2)s1`, the growth with SR leukemia was 8.83% (active); in the experiment with RPMI-8226 leukemia, 27.4%; in the experiment on OVCAR-8 ovarian it was 52.3%; in the experiment on OVCAR-5 ovarian, 41.9%; in the experiment with SK-OV-3 ovarian, 15.3%; in the experiment with IGROV1 ovarian, -9.74% (active). Besides, the growth in the experiment with OVCAR-3 ovarian is 37.1%; with HS 578T breast it was -4.87% (active); with NCI/ADR-RES ovarian, 35.9%; in the experiment on T-47D breast it was 7.07% (active); in the experiment on BT-549 breast, 18.1%; in the experiment on MDA-MB-435 melanoma, 43.3%. The growth in the experiment with SW-620 colon is 57.8%; in the experiment on MCF7 breast it was 12.3%; in the experiment on HCT-116 colon, 19.7%; with HCC-2998 colon it was 52.3%; in the experiment on KM12 colon, 41.1%.
`CCOC(=O)C(=O)Nc1ccc2c(ccn2C(=O)c2cccc(F)c2)c1`: the growth in the experiment with SR leukemia was 96.3%; in the experiment on RPMI-8226 leukemia it was 101%; in the experiment on OVCAR-8 ovarian, 93.1%; with OVCAR-5 ovarian it was 92.4%; in the experiment with OVCAR-4 ovarian it was 101%; in the experiment on SK-OV-3 ovarian it was 103%. Further, the growth in the experiment with IGROV1 ovarian was 103%; in the experiment with HS 578T breast, 94.4%; in the experiment on T-47D breast, 99.1%; in the experiment with BT-549 breast, 88.8%; in the experiment on MDA-MB-435 melanoma, 100%; in the experiment with SW-620 colon, 98.7%. Besides, the growth was 89.6% in the experiment on MCF7 breast, 102% with HCT-116 colon, 103% in the experiment on HCC-2998 colon and 98.2% in the experiment with KM12 colon.
For the molecule `Cn1cc(-c2nnc(N)nc2-c2c[nH]c3ccc(F)cc23)c2cc(Br)ccc21`, the growth in the experiment on SR leukemia was 4.93% (active); in the experiment on RPMI-8226 leukemia, 5.9% (active); in the experiment on OVCAR-8 ovarian, 34.4%; in the experiment on OVCAR-5 ovarian, 68.3%; with SK-OV-3 ovarian, 33.7%; in the experiment on IGROV1 ovarian, 34.6%. In addition, the growth in the experiment on OVCAR-3 ovarian was 10.7%; in the experiment on HS 578T breast, 7.85% (active); in the experiment on NCI/ADR-RES ovarian it was 15.2%; with T-47D breast, 29.4%; in the experiment on BT-549 breast it was 11.1%; in the experiment with MDA-MB-435 melanoma, 3.84% (active). Besides, the growth in the experiment on SW-620 colon is 20.4%; with MCF7 breast, 12.3%; in the experiment on HCT-116 colon, 14.9%; with HCC-2998 colon, 53.6%; in the experiment on KM12 colon it was 22.5%.
Turning to `O=C(/C=C/c1ccccc1Cl)Nc1ncc(Cc2cc(Cl)ccc2Cl)s1`, the growth was 14.3% in the experiment on SR leukemia; 19.7% in the experiment with RPMI-8226 leukemia; 36.9% with OVCAR-8 ovarian; 56% in the experiment on OVCAR-5 ovarian; 43.7% in the experiment with SK-OV-3 ovarian; 19.4% with IGROV1 ovarian. Moreover, the growth was 5.7% (active) in the experiment with HS 578T breast; 17.9% in the experiment on NCI/ADR-RES ovarian; 29.9% in the experiment with T-47D breast; 32.5% in the experiment on BT-549 breast; -26.6% (active) in the experiment on MDA-MB-435 melanoma; 14.3% in the experiment on SW-620 colon. The growth in the experiment with MCF7 breast is 16.6%; in the experiment on HCT-116 colon it was 17.3%; with HCC-2998 colon, 57.8%; with KM12 colon it was 22.1%.
In the case of `CCN1CCN(c2ccc(NC(=O)Nc3ccc4c(ccn4-c4ccnc(C(=O)NC)c4)c3)cc2C(F)(F)F)CC1`, the growth in the experiment on SR leukemia was -2.78% (active); with RPMI-8226 leukemia, 8.67% (active); in the experiment with OVCAR-8 ovarian, 98.4%; in the experiment on OVCAR-5 ovarian it was 89%; in the experiment on SK-OV-3 ovarian it was 80.6%; in the experiment on IGROV1 ovarian, 79.3%. Moreover, the growth is 34.6% in the experiment with HS 578T breast; 86.5% in the experiment with NCI/ADR-RES ovarian; 90.5% in the experiment with T-47D breast; 73.6% in the experiment with BT-549 breast; 70.4% in the experiment on MDA-MB-435 melanoma; -56.2% (active) in the experiment on SW-620 colon. Further, the growth in the experiment with MCF7 breast was 5.65% (active); with HCT-116 colon, 58.6%; in the experiment with HCC-2998 colon, 93.9%; with KM12 colon it was 36.4%.
Turning to `C#C[C@]1(O)CC[C@H]2[C@@H]3CC=C4c5sc(Nc6cccc(F)c6)nc5CC[C@]4(C)[C@H]3CC[C@@]21C`, the growth in the experiment with SR leukemia was 1.48% (active); in the experiment on RPMI-8226 leukemia, -31.8% (active); in the experiment with OVCAR-8 ovarian it was 43.8%; in the experiment on OVCAR-5 ovarian it was 57.5%; in the experiment with SK-OV-3 ovarian it was -10.6% (active); with IGROV1 ovarian, 49.8%. For the same molecule, the growth with OVCAR-3 ovarian is 27.4%; in the experiment on HS 578T breast, -7.5% (active); in the experiment on NCI/ADR-RES ovarian it was 37.9%; in the experiment with T-47D breast, 29.9%; in the experiment on BT-549 breast, 19.4%; with SW-620 colon, 8.9% (active). The growth with MCF7 breast is 0.863% (active); in the experiment with HCT-116 colon, 2.09% (active); in the experiment on HCC-2998 colon, 42%; with KM12 colon, 13.7%.
